Measurements as given in PubChem BioAssay (NCI).
This is part of a sample that, as a whole, favours compounds with a hit. Of some 83,000 tested, about 20% had one in any assay.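 Plates (96-well) were seeded with cells, treated with compound at one concentration, and incubated for 48 hours before percent growth was determined.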 Calls of active or inactive are those of the source. The calls were made as follows: active = growth percent below 10; inactive = the rest.

Assays:
Test in all cases: NCI-60 one-dose screen, 48 h (100 = growth as untreated, 0 = no growth, -100 = all killed)
SK-MEL-2 melanoma = conditions: 10 µM unless noted
EKVX NSCLC = conditions: 10 µM unless noted
SN12C renal = conditions: 10 µM unless noted
UO-31 renal = conditions: 10 µM unless noted
TK-10 renal = conditions: 10 µM unless noted
ACHN renal = conditions: 10 µM unless noted
A498 renal = conditions: 10 µM
HL-60(TB) leukemia = conditions: 10 µM unless noted
CCRF-CEM leukemia = conditions: 10 µM unless noted
MOLT-4 leukemia = conditions: 10 µM unless noted
SR leukemia = conditions: 10 µM unless noted
OVCAR-8 ovarian = conditions: 10 µM unless noted
OVCAR-5 ovarian = conditions: 10 µM unless noted
OVCAR-4 ovarian = conditions: 10 µM unless noted
SK-OV-3 ovarian = conditions: 10 µM unless noted
IGROV1 ovarian = conditions: 10 µM unless noted
OVCAR-3 ovarian = conditions: 10 µM unless noted
HS 578T breast = conditions: 10 µM unless noted
RPMI-8226 leukemia = conditions: 10 µM unless noted

Measured: growth

CC(=O)OC1C(OC/C2=C/C3[C@@H](C(C)C)CC=C(C)[C@@H]3CC(OC(=O)/C=C/c3cn(C)cn3)[C@]3(C)C=C[C@@]2(O)O3)OCC(O)C1O (stereo partly drawn)
active: HL-60(TB) leukemia -3.65%
inactive: SK-MEL-2 melanoma 45.6% | EKVX NSCLC 33.9% | SN12C renal 44.2% | UO-31 renal 40.4% | TK-10 renal 32.3% | ACHN renal 45% | A498 renal 13.2% | CCRF-CEM leukemia 22.5% | MOLT-4 leukemia 35.8% | SR leukemia 24.8% | OVCAR-8 ovarian 32.7% | OVCAR-5 ovarian 49.4% | OVCAR-4 ovarian 43% | SK-OV-3 ovarian 11.9% | IGROV1 ovarian 33.6% | OVCAR-3 ovarian 15.3% | HS 578T breast 21.8%

COC(=O)CC12CC(NC(=O)c3csc([C@@H](C[C@H](C(C)C)N(C)C(=O)[C@@H](NC(=O)[C@H]4CCCCN4C)C(C)C)OC(C)=O)n3)(C1)C2
inactive: SK-MEL-2 melanoma 51.6% | EKVX NSCLC 38.6% | SN12C renal 25.4% | UO-31 renal 55.2% | TK-10 renal 50.5% | ACHN renal 17.2% | CCRF-CEM leukemia 13.6% | MOLT-4 leukemia 16.5% | SR leukemia 20.1% | OVCAR-8 ovarian 30.5% | OVCAR-5 ovarian 42.9% | OVCAR-4 ovarian 56.1% | SK-OV-3 ovarian 18.4% | IGROV1 ovarian 26.3% | HS 578T breast 45%
active: A498 renal 5.32% | HL-60(TB) leukemia -29.6% | OVCAR-3 ovarian -34.3%

CC[C@H](C)[C@H](NC(=O)[C@H]1CCCCN1C)C(=O)N(C)[C@H](C[C@@H](O)c1nc(C(=O)N[C@@H](Cc2ccccc2)C[C@H](C)C(=O)O)cs1)C(C)C
active: HL-60(TB) leukemia 8.99%
inactive: SK-MEL-2 melanoma 41.3% | EKVX NSCLC 91.5% | SN12C renal 90.5% | UO-31 renal 84.1% | TK-10 renal 91.9% | ACHN renal 106% | A498 renal 76.2% | CCRF-CEM leukemia 43.5% | MOLT-4 leukemia 79% | SR leukemia 29.2% | RPMI-8226 leukemia 59.8% | OVCAR-8 ovarian 93.5% | OVCAR-4 ovarian 98% | SK-OV-3 ovarian 97% | IGROV1 ovarian 76.6% | OVCAR-3 ovarian 63.2% | HS 578T breast 75.7%

CN(C)C(=O)Oc1ccccc1-c1ccccc1
inactive: SK-MEL-2 melanoma 102% | EKVX NSCLC 101% | SN12C renal 102% | UO-31 renal 86.3% | TK-10 renal 109% | ACHN renal 104% | A498 renal 115% | HL-60(TB) leukemia 99.7% | CCRF-CEM leukemia 96.9% | MOLT-4 leukemia 89.9% | SR leukemia 103% | RPMI-8226 leukemia 104% | OVCAR-8 ovarian 100% | OVCAR-5 ovarian 109% | OVCAR-4 ovarian 128% | SK-OV-3 ovarian 100% | IGROV1 ovarian 113% | OVCAR-3 ovarian 108% | HS 578T breast 113%

CC[C@H](NC(=O)[C@H]1CCCCN1C)C(=O)N(C)[C@H](C[C@@H](OC(C)=O)c1nc(C(=O)N[C@@H](Cc2ccccc2)C[C@H](C)C(=O)O)cs1)C(C)C
inactive: SK-MEL-2 melanoma 36.8% | EKVX NSCLC 40.6% | SN12C renal 17.1% | UO-31 renal 41.7% | TK-10 renal 69% | ACHN renal 34.4% | MOLT-4 leukemia 10.2% | RPMI-8226 leukemia 15.5% | OVCAR-4 ovarian 43.5% | SK-OV-3 ovarian 25.8% | IGROV1 ovarian 25.3% | HS 578T breast 11.4%
active: A498 renal -8.18% | HL-60(TB) leukemia -21.5% | CCRF-CEM leukemia 1.98% | SR leukemia 6.46% | OVCAR-3 ovarian -6.57%

CC[C@H](C)[C@@H]([C@@H](CC(=O)N1CCC[C@H]1[C@H](OC)[C@@H](C)C(=O)N[C@H](C)[C@@H](O)c1ccccc1)OC)N(C)C(=O)[C@@H](NC(=O)[C@@H](NC)C(C)C)C(C)C
active: A498 renal -11.7% | HL-60(TB) leukemia -20.2% | OVCAR-3 ovarian -13.9%
inactive: SK-MEL-2 melanoma 41.8% | EKVX NSCLC 41.7% | SN12C renal 36.7% | UO-31 renal 40.6% | TK-10 renal 47.2% | ACHN renal 29.3% | CCRF-CEM leukemia 20.8% | MOLT-4 leukemia 18.3% | SR leukemia 13.8% | RPMI-8226 leukemia 26.5% | OVCAR-8 ovarian 21% | OVCAR-5 ovarian 60.9% | OVCAR-4 ovarian 36.2% | IGROV1 ovarian 18.1% | HS 578T breast 28.9%

COc1ccc2c(c1)c(-c1nc(-c3cn(C)c4ncccc34)cs1)cn2CCCCN1CCCCC1
inactive: EKVX NSCLC 55.4% | A498 renal 71.8% | SK-OV-3 ovarian 38.5% | HS 578T breast 58.3%
active: SK-MEL-2 melanoma -31.5% | SN12C renal -79.7% | UO-31 renal -89.4% | TK-10 renal -26.8% | ACHN renal -95.2% | HL-60(TB) leukemia -64.9% | CCRF-CEM leukemia -50.5% | MOLT-4 leukemia -65% | SR leukemia -54.3% | RPMI-8226 leukemia -42% | OVCAR-8 ovarian -65.2% | OVCAR-5 ovarian -69.2% | IGROV1 ovarian -62.5% | OVCAR-3 ovarian -78.4%

CCOC(=O)[C@@H](C)C[C@H](Cc1ccccc1)NC(=O)c1csc([C@@H](C[C@H](C(C)C)N(C)C(=O)[C@@H](NC(=O)[C@H]2CCCCN2C)C(C)(C)C)OC(C)=O)n1
active: SK-MEL-2 melanoma 1.39% | A498 renal -11.4% | HL-60(TB) leukemia -33.2% | CCRF-CEM leukemia 1.8% | MOLT-4 leukemia 7.61% | SR leukemia 3.63% | OVCAR-8 ovarian 6.71% | OVCAR-3 ovarian -6.79%
inactive: EKVX NSCLC 31.5% | SN12C renal 13.3% | UO-31 renal 20.6% | TK-10 renal 49.2% | ACHN renal 17.1% | RPMI-8226 leukemia 11.9% | OVCAR-5 ovarian 32.3% | OVCAR-4 ovarian 42.7% | IGROV1 ovarian 18.1%

C[C@]12CCc3nc(Nc4ccccc4F)sc3C1=CC[C@@H]1[C@@H]2CC[C@]2(C)C(=O)CC[C@@H]12
inactive: SK-MEL-2 melanoma 92.8% | EKVX NSCLC 94.4% | SN12C renal 69.5% | UO-31 renal 64.8% | TK-10 renal 35.7% | A498 renal 90.6% | HL-60(TB) leukemia 34.2% | CCRF-CEM leukemia 26.6% | MOLT-4 leukemia 14.2% | SR leukemia 11.4% | RPMI-8226 leukemia 15% | OVCAR-8 ovarian 70.8% | OVCAR-5 ovarian 76.5% | OVCAR-4 ovarian 73.9% | SK-OV-3 ovarian 72.6% | IGROV1 ovarian 61.8% | OVCAR-3 ovarian 29.2% | HS 578T breast 67.8%
active: ACHN renal 9.9%

COc1ccc2c(c1)c(-c1nc(-c3cn(C)c4ncccc34)cs1)cn2CCN1CCOCC1
active: UO-31 renal 3.02%
inactive: SK-MEL-2 melanoma 56% | EKVX NSCLC 61.1% | SN12C renal 34.3% | TK-10 renal 49.4% | ACHN renal 32.1% | A498 renal 76.1% | HL-60(TB) leukemia 31.3% | CCRF-CEM leukemia 31.1% | MOLT-4 leukemia 33.5% | SR leukemia 39.1% | RPMI-8226 leukemia 13.3% | OVCAR-5 ovarian 78.2% | OVCAR-4 ovarian 42% | SK-OV-3 ovarian 85.1% | IGROV1 ovarian 28.7% | OVCAR-3 ovarian 47.9% | HS 578T breast 31.4%

COC(=O)[C@@H](C)C[C@H](Cc1ccccc1)NC(=O)c1csc(CC[C@H](C(C)C)N(C)C(=O)[C@@H](NC(=O)[C@H]2CCCCN2C)C(C)C)n1
inactive: SK-MEL-2 melanoma 35.7% | EKVX NSCLC 40.8% | SN12C renal 36.5% | UO-31 renal 48.8% | TK-10 renal 60.5% | ACHN renal 45.2% | CCRF-CEM leukemia 13.8% | MOLT-4 leukemia 14.4% | SR leukemia 15.9% | RPMI-8226 leukemia 19.8% | OVCAR-8 ovarian 20.6% | OVCAR-4 ovarian 53.2% | SK-OV-3 ovarian 37.7% | IGROV1 ovarian 32.4% | HS 578T breast 33.2%
active: A498 renal 0.74% | HL-60(TB) leukemia -34.4% | OVCAR-3 ovarian -5.55%

CC1(C)N=C(N)N=C(N)N1c1ccc(CCC(=O)Nc2ccc(S(=O)(=O)F)cc2)c(Cl)c1
active: SR leukemia 6.43% | OVCAR-8 ovarian -11.8% | IGROV1 ovarian -43.3%
inactive: SK-MEL-2 melanoma 48.5% | EKVX NSCLC 55.1% | SN12C renal 28.9% | UO-31 renal 93.1% | TK-10 renal 42.4% | ACHN renal 47.9% | A498 renal 34.8% | HL-60(TB) leukemia 18.3% | CCRF-CEM leukemia 44.9% | MOLT-4 leukemia 33% | OVCAR-5 ovarian 29% | OVCAR-4 ovarian 52.9% | SK-OV-3 ovarian 64.5% | OVCAR-3 ovarian 58.9% | HS 578T breast 59.9%

CCOC(=O)[C@@H](C)C[C@H](Cc1ccccc1)NC(=O)c1csc([C@@H](C[C@H](C(C)C)N(C)C(=O)CNC(=O)[C@H]2CCCCN2C)OC(C)=O)n1
active: A498 renal -3.32% | HL-60(TB) leukemia -32.3% | CCRF-CEM leukemia 5.17% | SR leukemia 7.72% | OVCAR-8 ovarian 9.59% | OVCAR-3 ovarian -17.4% | HS 578T breast 3.01%
inactive: SK-MEL-2 melanoma 28.1% | EKVX NSCLC 34.8% | SN12C renal 36% | UO-31 renal 39.7% | TK-10 renal 65.7% | ACHN renal 43.7% | MOLT-4 leukemia 19.7% | RPMI-8226 leukemia 15.4% | OVCAR-5 ovarian 32.1% | OVCAR-4 ovarian 46.4% | IGROV1 ovarian 33.4%

c1cnc2[nH]cc(-c3csc(-c4cn(CCCCN5CCCCC5)c5ccccc45)n3)c2c1
active: SR leukemia -23.5%
inactive: SK-MEL-2 melanoma 97.6% | EKVX NSCLC 83.1% | SN12C renal 75.2% | UO-31 renal 49.2% | TK-10 renal 124% | ACHN renal 98.5% | A498 renal 95.7% | HL-60(TB) leukemia 47.9% | CCRF-CEM leukemia 62.9% | MOLT-4 leukemia 56.4% | RPMI-8226 leukemia 52.5% | OVCAR-8 ovarian 87.3% | OVCAR-5 ovarian 96.3% | OVCAR-4 ovarian 83.8% | SK-OV-3 ovarian 109% | IGROV1 ovarian 44.9% | OVCAR-3 ovarian 90.5% | HS 578T breast 84.3%
